TcdB GH inh: TcdB glycohydrolase inhibition. P18177. TcdB glycohydrolase enzymatic assay, plate reader. inhibition, % at 9.99 µM. hit rate 0.24% among 350,000. AID 652162; in the data active means inhibition above about 10%
PrPC TRFRET: reduces human prion protein on the cell surface; P04156; cell surface PrPC, TR-FRET read-out; inhibition, % at 13.8 µM; hit rate 0.43% among 370,000; AID 720596; in the data active means inhibition above about 24%; further: 0% = median of the test wells and 100% = reference compound wells
BH1578 lux ind: inducers of Vibrio cholerae quorum light production without autoinducers. V. cholerae BH1578 lux reporter, luminescence, 6 h. activation, % at 18.7 µM. hit rate 0.16% among 350,000. AID 588436; in the data active means activation mostly above about 9.7%, no sharp cut-off
CCHFV vOTU inh: blocks the CCHF virus ovarian tumor domain protease | inhibition, % at 11.5 µM | CCHFV vOTU protease, Pep-AMC fluorescence | hit rate 0.55% among 370,000 | AID 651958; in the data active means inhibition above about 30%; further: 0% = vehicle wells with enzyme and 100% = no enzyme wells
VHR inh abs: blocks human VHR1 dual specificity phosphatase | hit rate 0.52% among 290,000 | recombinant VHR phosphatase, pNPP absorbance | inhibition, % at 13.3 µM; in the data active means inhibition above about 50%
Target sequence (P51452 whole entry, looked up): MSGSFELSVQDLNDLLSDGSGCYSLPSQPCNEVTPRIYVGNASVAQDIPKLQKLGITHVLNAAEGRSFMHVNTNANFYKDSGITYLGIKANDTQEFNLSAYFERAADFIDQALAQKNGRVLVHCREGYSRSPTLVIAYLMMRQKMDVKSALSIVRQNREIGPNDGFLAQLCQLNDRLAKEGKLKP
SSB-PriA inh: K. pneumoniae PriA-SSBct interaction inhibition; AlphaScreen SSBct-PriA binding, biotinylated peptide; inhibition, % at 33 µM; hit rate 0.6% among 430,000; AID 1272365; in the data active means inhibition mostly above about 37%, no sharp cut-off; inactive means mostly below about 20%;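 further: plate controls were negative control peptide for no effect and reference peptide for full effect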
The depositor's hits bear a star; i = inactive; nt = no result given; ! = a repeat was not active. Shown are actives, neighbours in structure and some others; about 1.5% of the full set was active somewhere.

SMILES | TcdB GH inh | PrPC TRFRET | BH1578 lux ind | CCHFV vOTU inh | VHR inh abs | SSB-PriA inh
COc1ccc(-n2c(SCC(=O)Nc3cc(C)on3)nc3c(c2=O)SCC3)cc1OC | 0.3 | -8.9 | i | -7.4 | 57.1* | -10.2
CCOc1cc2[nH]c(=S)n(C3CC3)c(=O)c2cc1OCC | 1.6 | -6.9 | 0.6 | 15.5 | 1.7 | -10.4
c1cc2c(cc1CNc1ccc(N3CCOCC3)cc1)OCO2 | -3.2 | -14.2 | -0.5 | 5.9 | nt | 47.8*
CCN(CC)CCN(C(=O)c1ccc(C(=O)c2ccccc2)cc1)c1nc2c(OC)ccc(OC)c2s1 | nt | nt | nt | nt | nt | 49.0*
COc1ccccc1-c1nc(SCC(=O)Nc2ccccc2F)n[nH]1 | 0.2 | 3.2 | 7.7 | 13.8 | 18.8 | -9.9
CCn1nnc(NC(=O)Cc2ccc(Cl)cc2)n1 | 0.4 | -1.0 | -1.1 | 3.5 | -18.3 | -8.8
Cc1cc(C(=O)Nc2cc(Br)ccc2O)on1 | 0.4 | 1.7 | i | 0.1 | 53.0* | -15.0
CCOc1cccc2c1Oc1nc(-c3ccccc3)nc(SCc3ccccc3)c1C2 | nt | nt | nt | nt | nt | -10.0
COc1ccc(Nc2nc(Nc3ccc4c(c3)OCO4)nc(N3CCOCC3)n2)cc1 | nt | nt | nt | nt | nt | 38.0*
NC(=NOC(=O)C12CC3CC(CC(C3)C1)C2)c1cccnc1 | nt | nt | nt | nt | nt | -7.5
CC1CCN(S(=O)(=O)c2ccc3c(c2)oc(=O)n3CC(=O)N2c3ccccc3CC2C)CC1 (stereo not drawn) | 0.4 | 0.1 | -0.2 | -4.1 | 21.1 | 98.1*
CSc1cccc(NC(=O)CCc2ccccc2)c1 | 10.6* | 1.3 | -0.3 | 5.9 | 20.4 | 1.9
Cn1cccc1C(CNC(=O)Cc1ccc(F)cc1)N1CCc2ccccc2C1 (stereo not drawn) | nt | nt | nt | nt | nt | 19.0
Cc1ccc(N2CC(C(=O)NC3CC3)CC2=O)cc1 (stereo not drawn) | -0.1 | 4.0 | -0.5 | -7.6 | 52.9* | 0.6
O=C(NCCCN1CCOC(c2ccccc2)C1)C(=O)Nc1ccc(F)c(Cl)c1 (stereo not drawn) | nt | nt | nt | nt | nt | -1.0
Cc1ccc(S(=O)(=O)NCCc2ccc3c(c2)CCCN3C)cc1Cl | nt | nt | nt | nt | nt | 38.0*
Cc1ccc(NS(=O)(=O)c2cccc(C(=O)N3CCCC(C)C3)c2)cc1 (stereo not drawn) | 0.4 | 2.0 | i | 1.4 | nt | 1.9
CNC(=O)Cc1ccc(NS(=O)(=O)Cc2ccc(C(F)(F)F)cc2)cc1 | nt | nt | nt | nt | nt | -22.0
Cc1cc(Nc2ccc(Br)cc2)c2c([N+](=O)[O-])ccc(C)c2n1 | nt | nt | nt | nt | nt | 55.3
CC(NC(=O)c1cccs1)C(=O)Nc1nc(-c2ccccn2)cs1 (stereo not drawn) | nt | nt | nt | nt | nt | 103.0*
O=C(CCc1csc(NC(=O)c2ccc(F)cc2)n1)Nc1ccc(Cl)c(Cl)c1 | nt | nt | nt | nt | nt | -13.0
CCc1n[nH]c(=S)n1N=Cc1cc(OC)cc([N+](=O)[O-])c1O | nt | nt | nt | nt | nt | -14.7
O=[N+]([O-])c1cc(Cl)c(O)c2ncccc12 | -1.3 | -2.9 | -0.3 | 12.9 | 2.5 | 85.9*!
COCCNC(=O)Cn1nc2c(c1NC(=O)c1ccc3c(c1)OCO3)CSC2 | nt | nt | nt | nt | nt | -6.0
O=C(Cn1cnc(-c2ccc(Cl)cc2)cc1=O)Nc1ccncc1 | nt | nt | nt | nt | nt | -3.0
SMILES | TcdB GH inh | PrPC TRFRET | BH1578 lux ind | CCHFV vOTU inh | VHR inh abs | SSB-PriA inh
CN(CCO)c1nc(N)c2c(N)nc3c(c2c1C#N)CC(=O)N3C1CCCC1 | nt | nt | nt | nt | 64.6 | nt
O=C(CCc1ccccc1)Nc1ccnn1C1CCN(C/C=C/c2ccccc2)CC1 | -0.8 | -6.7 | -0.5 | 5.0 | -9.1 | -3.4
CC(C)NC(=O)COc1coc(CN2CCN(Cc3ccccc3)CC2)cc1=O | 0.5 | -1.9 | i | 11.0 | 53.4* | -28.1
c1ccc(-c2nc(NC3CCCC3)c3ccccc3n2)nc1 | nt | nt | nt | nt | nt | 120.0*
CCOC(CCNC(=O)c1cn(CCOC)c(=O)c2c1c1ccccc1n2C)OCC | 21.2* | 6.0 | -0.2 | -13.3 | -18.8 | -3.6
NC(=NOC(=O)c1ccccc1Cl)c1ccc(Cl)cc1 | nt | nt | nt | nt | nt | -11.2
O=C1C2C3CCCC3=C3CCCC3C2C(=O)N1c1cccc(Cl)c1 (stereo not drawn) | nt | -3.2 | 2.8 | -10.8 | 23.4 | -13.3
Cc1nn(-c2ccccc2)c(N)c1N=Nc1cccc(S(=O)(=O)N2CCOCC2)c1 | 1.5 | -4.2 | -0.4 | -2.2 | 31.0 | 47.0*!
Cc1cc(C(=O)OCC(=O)Nc2ccccc2C#N)c(C)o1 | 1.4 | -3.0 | 389.9* | -4.5 | nt | -4.6
Cc1ccc(-n2ncc(C(=O)NCC3CCN(C4CCCC4)C3)c2C2CCN(C(=O)OC(C)(C)C)CC2)cc1C (stereo not drawn) | 1.2 | 3.6 | -0.4 | 6.1 | 57.7* | 14.1
COc1ccc(CN(C)CC2CCCN(CCc3ccc(F)cc3)C2)c(OC)c1OC (stereo not drawn) | 1.9 | -4.0 | -1.6 | -4.7 | 59.7* | -2.0
CC1(C)CC(NC(=O)c2ccc(Cl)cc2)CC(C)(C)N1 | -0.1 | -3.9 | i | -11.9 | 35.7 | -12.2
COc1ccc(S(=O)(=O)CCC(=O)N2CCNC(=O)C2(C)C)cc1 | nt | nt | nt | nt | nt | -9.0
S=C(Nc1ccccc1)c1ccccn1 | nt | -0.1 | 0.5 | 6.9 | -0.1 | 72.0*
Cn1cnnc1S(=O)(=O)C1CCN(C(=O)c2cc(-c3cccs3)[nH]n2)CC1 | nt | nt | nt | nt | nt | -11.0
NC(=O)c1ccnc2c(O)cccc12 | -2.1 | -8.4 | -0.8 | 6.1 | nt | 41.3*

Assay outcomes deposited in PubChem by several laboratories.
